HMGR II inh – inhibitors of E. faecalis class II HMGR, primary screen, biochemical, Enterococcus faecalis | HMG-CoA reductase (Enterococcus faecalis, mvaE) | purified E. faecalis HMGR, NADPH absorbance 340 nm kinetic | inhibition, % at 10 µM | hit rate 0.41% among 190,000 | AID 1066, 2008;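 active = inhibition above a set limit, the median over all tested compounds plus 3 SD, cut at about 9.5% in these data; inconclusive = no clear call, values can overlap the other calls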;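 note: enzyme runs in reverse so mevalonate oxidation gives rising NADPH absorbance; 0% = complete reaction with DMSO and 100% = background rate lacking mevalonate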
HSV replic up – enhancers of HSV replication in host cells, fold increase, host cell viability | maximum fold increase | hit rate 0.005% among 220,000 | HSV replication augmentation in cells; in the data active = maximum fold increase above about 1.5; inconclusive = no clear call, values can overlap the other calls; tested in PC3 cells
ROMK mod – ROMK potassium channel modulators, primary screen, cell-based, thallium flux, MLSMR library; Tet-inducible ROMK, thallium flux fluorescence; actives lie on both sides; B-score at 10 µM; hit rate 2% among 130,000;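 active = signal ratio slope over the read window, or its plate-corrected B-score, at least 3 SD from the plate mean, either direction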;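 note: B-score of the F/F0 ratio slope over 7 to 12 s after thallium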
Target sequence (P48048 whole entry, looked up): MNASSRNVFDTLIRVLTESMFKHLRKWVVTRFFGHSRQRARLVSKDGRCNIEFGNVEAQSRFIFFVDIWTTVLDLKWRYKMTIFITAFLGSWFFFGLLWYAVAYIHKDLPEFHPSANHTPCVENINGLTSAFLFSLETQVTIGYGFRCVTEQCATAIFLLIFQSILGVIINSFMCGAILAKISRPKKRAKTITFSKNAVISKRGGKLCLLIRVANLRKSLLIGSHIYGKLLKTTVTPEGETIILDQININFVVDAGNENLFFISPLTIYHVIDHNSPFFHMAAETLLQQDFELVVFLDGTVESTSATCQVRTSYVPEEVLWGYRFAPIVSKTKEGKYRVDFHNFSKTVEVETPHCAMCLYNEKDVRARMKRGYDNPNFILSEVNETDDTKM
Arbovirus anti – antivirals against arbovirus infection, primary screen, cell-based, full library, 10K replicate subset; arbovirus infection cell-based antiviral screen; inhibition, % at 10 µM; hit rate 0.37% among 200,000; AID 1251, 2008; in the data active = inhibition above about 30%
m-calpain inh – inhibitors of pig calpain II, primary screen, biochemical, fluorogenic peptide substrate, 1536-well; purified calpain II, 30 min; inhibition, % at 16 µM; hit rate 0.37% among 220,000;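 active = inhibition above about 50%, limit read from the data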
Active calls of the source: *; i = inactive; ? = inconclusive; / = no result given. Compounds with a hit are over-represented: about 2.1% of the library has one in this group of screens.

SMILES	HMGR II inh	HSV replic up	ROMK mod	Arbovirus anti	m-calpain inh
O=c1c2c(-c3cccs3)csc2ncn1-c1ccc(Br)cc1	-3	i	/	-7	-12
Nc1ccc(CN2CCOCC2)cc1	0	i	/	-1	-30
Cn1cccc1/C=C1\SC(=S)N(NC(=O)c2ccc(F)cc2)C1=O	/	i	-0.63	/	16
O=C(N/N=C/c1ccc(O)cc1)c1ccc(COc2cc(Cl)ccc2Cl)o1	12*	i	0.23	-32	-205
CCOC(=O)c1sc(NC(=O)CSc2nncn2C)nc1C	1	i	0.21	7	31
COc1cccc(-c2nnc(Nc3nc4c(F)cccc4s3)o2)c1	-3	i	9.4*	-12	4
CCCCN(CCCC)C(=O)/C=C/c1cccc([N+](=O)[O-])c1	0	i	/	-17	62*
Nc1ccc(C(=O)OC2CCOC2=O)cc1[N+](=O)[O-] (configuration not stated)	-6	i	-0.12	1	32
Cc1cc(N2CCN(S(=O)(=O)c3ccc(Cl)cc3)CC2)c2ccccc2n1	-9	i	2.7	36*	-19
CCNc1nc(NC(C)C)nc(NC(C)(C)C)n1	13*	i	0.51	25	-18
COc1ccc(/C=N/NC(=O)c2[nH]nc3c2CCc2ccccc2-3)cc1OC	-1	i	2.3	-12	-52
O=C(Oc1ccc2c(c1)OCO2)C12CC3CC(CC(C3)C1)C2	-4	i	/	1	66*
S=c1[nH]c(-c2ccc(Cl)cc2)cs1	6	i	17*	18	-23
COCCn1c(=N)c(C(=O)NCc2ccco2)cc2c(=O)n3cc(C)ccc3nc21	17*	i	-1.5	1	-370
Nc1nnc(Sc2ccc(Cl)cc2[N+](=O)[O-])s1	0	i	/	8	15
CN1/C(=C\C=O)C(C)(C)c2ccccc21	-1	i	0.44	18	-8
COCCn1c(C)cc(C(=O)COC(=O)CNC(=O)c2ccccc2)c1C	-9	i	0.15	3	59*
COc1ccc(Cn2c(C)c(C)c(C#N)c2NC(=O)Nc2cccc(C)c2)cc1	3	i	/	52*	39
CCOC(=O)C1=C(C)N(C)C(=S)NC1c1cc(OC)ccc1OC (configuration not stated)	-3	i	/	-2	11
CCN1CCN(c2cc(-c3ccccc3)nc3cc(-c4cccc(F)c4)nn23)CC1	9.6*	i	-0.84	-36	-285
CCSc1nnc(-c2ccc(S(=O)(=O)N3CCOCC3)cc2)n1CC1CCCO1 (configuration not stated)	1	i	/	9	1
O=c1cc(-c2ccccc2F)oc2ccccc12	-4	i	0.083	-5	-5
CN(C)S(=O)(=O)c1ccc(NC(=S)NC(=O)c2ccc(Br)o2)cc1	-4	i	2.4*	1	19
COc1cccc(C(=O)Nc2c[nH]c(=O)[nH]c2=O)c1	/	i	/	/	-4
O=C(O)C1Nc2c(O)cc(Cl)c([N+](=O)[O-])c2C2C=CCC12 (configuration not stated)	13*	i	2.1	23	-32
SMILES	HMGR II inh	HSV replic up	ROMK mod	Arbovirus anti	m-calpain inh
CCN(CC)CCn1c(=N)n(CC(O)COc2cccc(C)c2)c2ccccc21 (configuration not stated)	0	i	-2.5	-1	9
COc1ccc(C(=O)/C(C#N)=N/Nc2cccc([N+](=O)[O-])c2)cc1	-3	i	7.6*	-3	39
CC(C)Nc1nnc(Sc2ccc(Cl)cc2[N+](=O)[O-])s1	-2	/	/	-4	71*
O=C(NCc1ccc(Cl)cc1)c1cc([N+](=O)[O-])ccc1Cl	-8	i	-0.013	6	-2
O=C(NCC1CCCO1)c1ccc(Cl)c(F)c1F (configuration not stated)	15*	i	/	-3	-15
COc1ccc(NC(=S)NCCc2c(C)[nH]c3ccc(OC)cc23)cc1	-1	i	-0.096	0	62*
CCCCCCOc1ccc(NC(=O)CC2C(=O)N(CC)C(=S)N2Cc2ccco2)cc1 (configuration not stated)	-3	i	-0.32	-30	33
O=C(c1cnn2c(C(F)(F)F)cc(-c3ccc(Br)cc3)nc12)N1CCOCC1	1	i	-0.41	8	-78
O=C(N/N=C/c1ccc([N+](=O)[O-])cc1)c1cc(C2CC2)nc2ccccc12	/	i	/	/	19
Cn1c(=O)n(C)c2cc([N+](=O)[O-])c(N3CCN(CCO)CC3)cc21	-1	i	0.056	0	66*
Cc1c(Br)c(=O)[nH]c(=O)n1COCc1ccccc1	-2	i	0.66	9	19
CC(=O)N1CCN(c2ccccc2NC(=O)COc2ccc(Br)cc2)CC1	13*	i	/	0	-7
Cc1cc(C)cc(N(CCC(=O)Nc2nnc(C)s2)S(=O)(=O)c2ccc(Cl)cc2)c1	-7	i	/	-8	23
CCOC(=O)c1oc2ccc(CNCCO)c(Cl)c2c1C	10*	i	-0.0088	-2	-24
CC(=O)Nc1nc2n(n1)C(c1ccccc1)C=C(c1ccccc1)N2 (configuration not stated)	-1	i	/	2	-415
COc1ccc(C(O)P(=O)(OC(C)C)OC(C)C)c(OC)c1 (configuration not stated)	/	i	/	/	6
Cc1ccc(-n2c(SCC(=O)N(C)C3CCS(=O)(=O)C3)nc3ccccc3c2=O)cc1 (configuration not stated)	18*	i	-0.28	9	-8
O=[N+]([O-])C(/C=C(\Cl)[N+](=O)[O-])=C1N(Cc2ccc(Cl)nc2)CCN1Cc1ccc(Cl)nc1	13*	i	/	2	10
CN(C)/C=N/S(=O)(=O)c1ccc(Cl)c(Cl)c1	/	i	/	/	18
CC(=O)Nc1ccc(NC(=S)NC(=O)/C=C/c2ccc(Cl)cc2)cc1	0	i	0.21	-8	3
O=C(CCn1c(=O)sc2ccccc21)NCc1ccco1	-7	i	/	4	-8
Cc1ncccc1C(=O)N1CCCC(CNC(=O)C2(c3ccc(Cl)cc3)CC2)C1 (configuration not stated)	-1	i	0.31	2	-24
CCOC(=O)C(=CNc1cccc(C)c1C)C(=O)OCC	-2	i	-0.31	5	52*
O=[N+]([O-])c1ccc(O)c(/C=N/NC(=S)Nc2ccc(Cl)cc2Cl)c1	/	i	2.9*	/	36
COC(=O)c1cccc(NC(=O)c2cccc(OC)c2)c1	-4	i	/	1	53*
Cc1nnc(NC(=O)Nc2cccc(Cl)c2)s1	1	i	/	23	-30
NNC(=O)c1ccc(COCC(F)(F)F)cc1	/	i	-0.043	/	3
S=C(NCc1ccc2[nH]c3c(c2c1)CCCC3)Nc1ccccc1	9.8*	i	0.033	-30	-3
Cc1cccc(C)c1NC(=S)N1CCCN(Cc2ccc(F)cc2)C1	-3	i	/	-6	-33
Cn1c(=O)c([N+](=O)[O-])c(-n2cnc3ccccc32)c2ccccc21	/	i	/	/	-6
